Screens from PubChem BioAssay.
In the library only some 1.9% were active in any assay of this set; here they are far more common.
KLF5 inh – inhibitors of KLF5 expression. DLD-1 KLF5 promoter-luciferase reporter, luminescence. 290,000 tested, 0.23% active. inhibition, % at 5 µM;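 active = inhibition above a per-plate limit of that plate's mean compound inhibition plus 3 SD, cut at about 60% in these data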;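 note: higher means less KLF5 promoter-driven luciferase light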
Ba/F3 V617F tox – lowers viability of Ba/F3 cells expressing EpoR and JAK2V617F. ATP luminescence. inhibition, % at 5.6 µM. 220,000 tested, 1.1% active. AID 1446;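 active = inhibition above the campaign mean plus 3 SD over all tested compounds, cut at about 24% in these data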;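 note: cytokine-independent growth of Ba/F3 cells driven by EpoR plus mutant JAK2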
BaF3 tox – reduces parental Ba/F3 cell viability, JAK2V617F counter-screen | inhibition, % at 5.6 µM | CellTiter-Glo ATP luminescence | 220,000 tested, 1.1% active;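 active = inhibition above a per-campaign cutoff, the mean inhibition of all tested compounds plus 3 SD, cut at about 27% in these data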
APP transl inh – APP translation inhibition | SH-SY5Y APP 5'UTR-luciferase reporter, luminescence | inhibition, % at 2 µM | 190,000 tested, 0.82% active;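 active = inhibition above a set limit, derived from the sample mean plus 3 SD, cut at about 45% in these data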
IEC-6 tox – counter-screen for KLF5 inhibitors: cytotoxicity in IEC-6 cells | IEC-6 cytotoxicity, luminescence viability | inhibition, % at 5 µM | 290,000 tested, 0.78% active | AID 1825; in the data active = inhibition above about 22%
A number is an active result; 0 = inactive; - = not tested or not shown.

SMILES	KLF5 inh	Ba/F3 V617F tox	BaF3 tox	APP transl inh	IEC-6 tox
Cc1ccc(/C=N/NC(=O)c2ccncc2)s1	0	0	0	-	0
O=C(NCc1ccccc1)c1ccc(OC2CSC2)cc1	0	0	0	0	0
CC(C)(C)NC(=O)C(c1ccncc1)N(Cc1cccs1)C(=O)Cn1nnc(-c2ccc(F)cc2)n1 (centres undefined)	0	0	0	0	0
C#CC[N+]1(CC#Cc2ccccc2)CCOCC1	0	0	0	0	0
C[n+]1cn(CC(O)COCc2ccccc2)c2ccccc21 (centres undefined)	0	0	0	0	0
COc1cc2c(cc1NC(=O)C(C)N1CCN(S(=O)(=O)c3ccccc3[N+](=O)[O-])CC1)oc1ccccc12 (centres undefined)	0	0	0	93	0
O=C(Nc1ccc(Cl)cn1)c1ccc([N+](=O)[O-])o1	0	0	0	47.4	0
CSCc1nc2sc(C(=O)Nc3nc(C)cs3)c(C)c2c(=O)[nH]1	0	0	0	0	0
O=C(NC1CCCC1)c1cc(COc2ccc3ncccc3c2)on1	0	36	44	-	0
C/C(=N\NC(=O)c1ccc(O)cc1)c1cc2ccccc2o1	0	0	0	0	0
CC(=O)c1cn(CC(=O)Nc2c(C)cccc2C)c2ccccc12	0	33	43	0	0
O=C(N/N=C/c1ccc(OC(=O)c2ccc(Br)cc2)cc1)c1ccncc1	0	-	-	-	0
C/C(=N\NC(=O)c1cccc(Cl)c1)C1C(=O)c2ccccc2C1=O	0	0	0	0	0
Cc1ccc(C)c(N/C(N)=N/c2nc(C)cc(C)n2)c1	0	0	0	0	0
Cc1ccc(NC(=O)c2c(C(F)(F)F)nn(C)c2SCc2ccc(Cl)cc2)cc1C	0	0	0	-	0
Oc1ccccc1/C=N/Nc1ncc(Br)cn1	0	0	0	57	0
CCCCC(=O)NC(c1ccc(Cl)cc1Cl)c1ccc2cccnc2c1O (centres undefined)	0	-	-	-	0
O=C(NCc1cccs1)C1CCCN1C(=O)Nc1ccccc1[N+](=O)[O-] (centres undefined)	0	-	-	-	0
CCOC(=O)c1cnc(-n2nc(C)cc2C)nc1NNc1cc(-c2ccccc2)nc(C)n1	0	0	0	56.5	0
C=CCN(C(=O)Nc1ccc(F)cc1)C1CC(=O)N(c2ccc(OC)cc2)C1=O (centres undefined)	0	0	0	0	0
CC(C)c1nc(=S)c2ccccc2[nH]1	0	0	0	0	0
CC12CCCCN1CCCc1c2[nH]c2ccccc12 (centres undefined)	0	0	0	0	0
Cc1c(NC(=O)Nc2cccs2)cccc1[N+](=O)[O-]	0	0	29	0	0
Cn1c(-c2ccc3ccccc3n2)[n+](C)c2ccccc21	0	89.0	63.3	-	0
CCN(CC)S(=O)(=O)c1ccc(N/N=C/c2cc(OC)c(OC)cc2OC)nc1	0	0	0	0	0
SMILES	KLF5 inh	Ba/F3 V617F tox	BaF3 tox	APP transl inh	IEC-6 tox
CCC(C)NC(=O)c1ccc2c(c1)N(Cc1ccccc1)C(=O)CS2 (centres undefined)	0	0	0	0	0
COc1ccc(/C=N/NC(=S)Nc2ccccc2)cc1	0	0	0	0	0
CNC(=O)N(C1=NCCCCC1)c1ccc(Br)cc1	0	0	0	45	0
O=C1C2=C(SCCS2)C(=O)N1c1ccccc1	0	0	0	0	0
COc1ccc(OCC(=O)Nc2ccccc2N2CCN(C)CC2)cc1	0	-	-	-	0
Cc1ccc(CCNC(=O)C2CCCN(C(=O)N(C)C)C2)cc1 (centres undefined)	0	0	0	0	0
CC1=CC(C)(C)N2C(=O)C(=O)c3cc(OC(=O)c4ccco4)cc1c32	0	69	53	66	88
COc1ccc(Cl)cc1C(=O)CSc1nnnn1C1CCCCC1	0	0	0	0	0
Cc1ccc(S(=O)(=O)N2CCN(C(=O)C3CCCC3)CC2)cc1C	0	-	-	-	0
CC(=O)OCCNc1cc(Sc2nc3ccccc3[nH]2)c2nonc2c1[N+](=O)[O-]	0	0	0	79	0
COC(=O)C1CCCN1S(=O)(=O)c1ccccc1NC(=O)c1cc(OC)c(OC)c(OC)c1 (centres undefined)	0	-	-	-	0
Cc1ccc(NC2=C(Cl)C(=O)c3ccccc3C2=O)cc1	0	0	0	96	0
COc1cc(/C=C2\COC/C(=C\c3cc(OC)c(OC)c(OC)c3)C2=O)cc(OC)c1OC	0	99	105	-	0
COc1ccc(/C=C2\SC(=S)N(CCCC(=O)NNC(=O)c3ccccc3O)C2=O)cc1	0	0	0	65	0
Cn1c(-c2cccc([N+](=O)[O-])c2)[n+](C)c2ccccc21	0	58.0	70.5	0	0
O=C(COc1ccc(C(=O)c2ccccc2)cc1)NCc1ccc(F)cc1	0	0	0	0	41.1
CCN1CCN(C(=O)Nc2cccc3ccccc23)CC1	0	0	0	57	0
Cc1nc(-c2ccccc2)sc1C(=O)NN	0	0	0	72.7	0
O=C(N/N=C/c1cccc(O)c1)c1ccc2c(c1)OCCO2	0	-	-	-	0
Oc1ccc(-c2n[nH]c(C(F)(F)F)c2-c2ccccc2)c(O)c1	0	56	78	0	0
CS(=O)(=O)N1CCCC(C(=O)NCCCN2CCC(Cc3ccccc3)CC2)C1 (centres undefined)	0	0	96	0	0
C=CCNC(=O)c1sc(-c2ccccc2)nc1C	0	0	0	0	0
O=C(NCC(c1cccs1)N1CCOCC1)c1cc([N+](=O)[O-])ccc1Cl (centres undefined)	0	0	0	0	0
CCC1C/C(=C/c2ccco2)C(=O)/C(=C/c2ccco2)C1 (centres undefined)	0	30.4	0	0	0
O=C(COC(=O)C1CCN(S(=O)(=O)c2cccc3cccnc23)CC1)c1ccccc1	0	29	63	0	0
SMILES	KLF5 inh	Ba/F3 V617F tox	BaF3 tox	APP transl inh	IEC-6 tox
COc1ccc(C=C2c3ccccc3C(=O)c3ccccc32)c(OC)c1	0	84	83	-	87
C#CC[N+](C)(C)CCCCCCCCC	0	82	62	0	0
CS(=O)(=O)N1CCN=C1SCc1cccc(F)c1	0	-	-	-	0
C=CCOc1c(/C=N\NC(N)=O)cccc1OC	0	0	0	-	0
O=C(Nc1cccnc1)c1ccco1	0	0	0	0	0
COc1cc(NC(=O)c2ccccn2)cc(OC)c1OC	0	0	0	0	0
CCOC(=O)CS(=O)(=O)c1nc(-c2ccc(F)cc2)cc(C(F)(F)F)n1	0	0	0	60.7	0
COc1ccc(/C=C2\CN(Cc3ccccc3)C/C(=C\c3ccc(OC)cc3OC)C2=O)c(OC)c1	0	0	0	0	0
Cc1ccc2c(CN(C)Cc3cccc(F)c3)cc(=O)oc2c1	0	-	-	-	0
Cc1cc(NC(=O)CCC(=O)N(Cc2ccccc2)C(C(=O)NC2CCCC2)c2ccco2)no1 (centres undefined)	0	-	-	-	0
O=C(CN(Cc1ccccc1)S(=O)(=O)c1ccccc1)N/N=C/c1ccc2c(c1)OCO2	0	0	0	0	0
O=[N+]([O-])c1ccc(N2CCN(C(=S)Nc3cccc(F)c3)CC2)cc1	0	27.9	32.4	0	0
Cc1cccc(N2CCN(C(=S)Nc3ccc4nc(N5CCN(C)CC5)cc(C)c4c3)CC2)c1C	0	0	0	86.9	0
CCn1c2ccccc2c2cc(/C=N/NC(=O)c3ccccc3C)ccc21	0	0	0	79.4	0
O=C(N/N=C\c1cc(Br)ccc1O)c1ccc(S(=O)(=O)N2CCCCC2)cc1	0	0	0	69.1	0
